From PubChem BioAssay (NCATS) come the findings set out here.

The source made the active and inactive calls. Calls follow the shape of the dose curve; as a rule, active = well fitted curve in the direction sought with a large enough effect; inconclusive = small, poorly fitted or top-dose-only effect, or another doubt; inactive = no such curve, though single readings can be large or run the other way.

Chain of Alpha-galactosidase (Coffea arabica) (Q42656 whole entry, looked up): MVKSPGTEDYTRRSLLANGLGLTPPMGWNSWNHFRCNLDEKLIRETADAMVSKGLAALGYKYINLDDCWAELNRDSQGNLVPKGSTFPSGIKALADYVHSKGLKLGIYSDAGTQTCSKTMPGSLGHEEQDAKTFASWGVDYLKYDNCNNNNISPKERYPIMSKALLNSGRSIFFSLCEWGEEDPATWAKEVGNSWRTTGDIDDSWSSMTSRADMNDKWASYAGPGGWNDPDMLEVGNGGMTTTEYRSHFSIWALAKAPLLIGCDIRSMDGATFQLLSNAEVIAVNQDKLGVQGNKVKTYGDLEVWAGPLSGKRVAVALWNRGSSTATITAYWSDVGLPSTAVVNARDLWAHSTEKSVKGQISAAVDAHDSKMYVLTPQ

The target of this assay is Alpha-galactosidase (Coffea arabica) (UniProt Q42656). The assay is described as follows: Counterscreen for Glucocerebrosidase Inhibitors: qHTS Assay for Coffee Bean alpha-Galactosidase at pH 4.5 (AID 957). Particulars: purified coffee bean alpha-galactosidase, fluorogenic substrate; series mostly up to 76.9 µM. An excerpt:
NIH Chemical Genomics Center [NCGC]
NIH Molecular Libraries Screening Centers Network [MLSCN]
PI Name: Zheng, Wei [NIH]
Alpha-galactosidase is a homodimeric glycoprotein that hydrolyzes the terminal alpha-galactosyl moieties from glycolipids and glycoproteins. Deficiency of this enzyme results in Fabry Disease with progressive accumulation of globotriaosylceramide and other glycosphingolipids in vascular endothelial cells that causes renal failure, myocardial infarction and stroke, and premature death in patients. It has reported that the improper folding and trafficking of alpha-galactosidase resulted from the genetic mutations may account for a significant numbers of Fabry patients. […] We optimized this coffee bean alpha-galactosidase assay in 1536-well plate format as a counter-screen assay for identifying the selective small molecule inhibitors of other lysosomal enzymes.
NCGC Assay Protocol Summary:
This is a fluorogenic enzyme assay with 4-Methylumbelliferyl alpha-D-galactopyranoside as the substrate and green coffee bean […] (from Sigma-Aldrich) as the enzyme preparation. Upon the hydrolysis of this fluorogenic substrate, the resulting product, […]. 4-Methyllumbelliferone, can be excited at 365 nm and emits at 440 nm which can be detected by a standard fluorescence plate reader. Data were normalized to the controls for basal activity (without enzyme) and 100% activity (with enzyme). In the AC50 values were determined from concentration-response data modeled with the standard Hill equation.
Assay buffer: 50 mM citric acid, 0.005% Tween-20, pH 4.5. (pH 5.9 is an optimal condition for this enzyme assay. This assay in pH 4.5 is used for comparison the inhibitor activities with the human alpha-galactosidase assay)
1536-well assay protocol for the coffee bean alpha-galactosidase:
(1) Add 2 ul/well of enzyme (2 nM final)
(2) Add 23 nL compounds in DMSO solution. The final titration was 0.7 nM to 77 uM.
(3) Add 1 ul of substrate (80 uM final)
(4) Incubate at room temperature for 20 min.
(5) Add 2 ul stop solution (1M NaOH and 1M Glycine mixture, pH 10)
(6) Detect the assay plate in a ViewLux plate reader (PerkinElmer) with Ex=365 nm and Em=440nm.
Keywords: Alpha-galactosidase, Fabry Disease, pharmacological chaperone, chaperone therapy, high throughput screening, alpha-galactosidase inhibitor, MLSMR, MLSCN, NIH Roadmap, qHTS and NCGC
For orientation: Counterscreens check selectivity or assay interference.
Take `COC(=O)[C@H](N)CCCN=C(N)N[N+](=O)[O-]`: the call was inactive.
Next, `CC(=O)[C@@H]1CC[C@H]2[C@H]3CC[C@H]4C[C@@H](O)CC[C@]4(C)[C@@H]3CC[C@]12C`: “inactive”.
Next, `C[N+]1(C)C2CC(OC(=O)C(CO)c3ccccc3)CC1[C@@H]1O[C@H]21` (some centres undefined): “inactive”; `CCn1cnc2c(Nc3cccc(Cl)c3)nc(N[C@@H]3CCCC[C@H]3N)nc21`: “inactive”; `CN1C[C@@H](CS(=O)(=O)N(C)C)C[C@H]2c3cccc4c3c(cn4C)C[C@@H]21`: “inactive”.
Next, `COc1ccc2c(c1)[C@]13CCCC[C@@H]1[C@H](C2)NCC3`: “inactive”.
Turning to `Nc1ncnc2c1ncn2[C@@H]1O[C@@H](COP(=O)(O)CP(=O)(O)OP(=O)(O)O)[C@H](O)[C@@H]1O`, the compound was classed as inactive.
Next, `NC[C@H](O)c1cc(O)c(O)cc1F`: “inactive”; `C[C@@H]1Cc2cc3c(cc2C(c2ccc(N)cc2)=NN1)OCO3`: “inactive”.
With `C[C@@]12CC[C@H]3[C@@H](CC[C@@H]4C[C@H](O)CC[C@]43C)[C@H]1CC[C@H]2O`, the compound was called inactive.
For the compound `CC(C)C[C@H](NP(=O)(O)O[C@@H]1O[C@@H](C)[C@@H](O)[C@@H](O)[C@H]1O)C(=O)N[C@@H](Cc1c[nH]c2ccccc12)C(=O)O`, the call was inactive.
As to `CCNC(=O)[C@@H]1O[C@@H](n2cnc3c(N)ncnc32)[C@@H](O)[C@H]1O`, the result was inactive.
For the compound `C[C@@H](Cc1ccc(O)cc1)NC[C@@H](O)c1cc(O)cc(O)c1`, the call was inactive.
The same measure for `C[Se]C[C@@H](N)C(=O)O`: “inactive”; for `CCN(CC)c1ncnc2c1ncn2[C@@H]1O[C@@H](COP(=O)(O)OP(=O)(O)C(Br)(Br)P(=O)(O)O)[C@H](O)[C@@H]1O`: “inactive”.
Turning to `CC(=O)c1c(O)c(C)c(O)c(Cc2c(O)c3c(c(C(=O)/C=C\c4ccccc4)c2O)OC(C)(C)C=C3)c1O`, the call was inactive.
Next, `COc1ccc2c(c1O)-c1cccc3c1[C@H](C2)N(C)CC3`: “inactive”; `C=CCN1CC[C@]23c4c5ccc(O)c4O[C@@H]2/C(=N/NC(=O)c2ccccc2)CC[C@@]3(O)[C@H]1C5`: “inactive”; `Oc1ccc2c3c1O[C@@H]1c4[nH]c5c(c4C[C@@]4(O)[C@@H](C2)N(CC2CC2)CC[C@]314)C[C@]1(O)[C@@H]2Cc3ccc(O)c4c3[C@@]1(CCN2CC1CC1)[C@H]5O4`: “inactive”.
For the compound `CC(=O)OCC1=C(C(=O)[O-])N2C(=O)[C@@H](NC(=O)CCC[C@@H](N)C(=O)[O-])[C@@H]2SC1.[Zn+2]`, the result was inactive.
Next, `N[C@H](Cn1ccc(=O)[nH]c1=O)C(=O)O`: “inactive”.
For the compound `O=C(O)[C@H]1CCN1`, the call was inactive.
As to `C[C@@H]1O[C@H]1P(=O)(O)O`, the call was inactive.
On to `NC(=O)CN1C[C@@H](O)CC1=O`, for which the result was inactive.
Consider `COc1cc([C@@H](O)CN)ccc1O`, for which the compound was classed as inactive.
With `C[C@]12CC[C@H](O)C[C@@H]1CC[C@H]1[C@H]2CC[C@]2(C)[C@H](C(=O)CO)CC[C@@H]12`, the result was inactive.
The same measure for `C#CCN[C@@H](C)Cc1ccccc1`: “inactive”.
With `CC(C)N[C@@H](C)Cc1ccc(I)cc1`, the result was inactive.
Next, `N[C@H](CCl)C(=O)O`: “inactive”; `COc1cc(C[C@H](C)N)c(OC)cc1I`: “inactive”.
The same measure for `C[N+]1(C)CCc2cc3c(cc2[C@@H]1[C@@H]1OC(=O)c2c1ccc1c2OCO1)OCO3`: “inactive”.
The same measure for `CCCN1CC[C@@H]2c3cc(O)ccc3CC[C@H]21`: “inactive”; for `CO[C@@H]1CC=C2CCN3CCC4=C(CC(=O)OC4)[C@]23C1`: “inactive”.
With `COc1ccc2c3c1O[C@@H]1C(=O)CC[C@@]4(O)[C@@H](C2)N(CC2CC2)CC[C@]314`, the compound was called inactive.
Next, `O=C(O)[C@H]1[C@H](C(=O)O)[C@H]2CC[C@@H]1O2`: “inactive”; `C[C@@]12CC[C@H]3[C@@H](CCC4=C(O)C(=O)CC[C@]43C)[C@H]1CCC2=O`: “inactive”.
In the case of `C[C@]12CC[C@H](O)CC1=CC[C@@H]1[C@H]2CC[C@]2(C)C(=O)CC[C@H]12`, the result was inactive.
Next, `N[C@H](Cc1ccc(N(CCCl)CCCl)cc1)C(=O)O`: “inactive”.
`C[C@@]12CC[C@H]3[C@@H](CC=C4C[C@H](OS(=O)(=O)O)CC[C@]43C)[C@H]1CCC2=O`: the compound was classed as inactive.
